# Source: PubChem BioAssay (National Center for Advancing Translational Sciences (NCATS))
# The list is not random: actives were taken first. Their share in the collection is about 5.1%.
# NPSR antag: qHTS Assay for Antagonists of the Neuropeptide S Receptor: cAMP Signal Transduction; Q6W5P4; CHO-NPSR cells, cAMP TR-FRET, antagonist mode; Potency, µM (series often up to 38.3 µM), inactives show top-dose activity change, negative = inhibition, actives largely listed as inhibitors; 1% of 220,000 active; AID 1461, 2008; note: potency is the fitted concentration of half-maximal effect; nearly all actives have a fitted effect of over 50% in size
# Target sequence (Q6W5P4 whole entry, looked up): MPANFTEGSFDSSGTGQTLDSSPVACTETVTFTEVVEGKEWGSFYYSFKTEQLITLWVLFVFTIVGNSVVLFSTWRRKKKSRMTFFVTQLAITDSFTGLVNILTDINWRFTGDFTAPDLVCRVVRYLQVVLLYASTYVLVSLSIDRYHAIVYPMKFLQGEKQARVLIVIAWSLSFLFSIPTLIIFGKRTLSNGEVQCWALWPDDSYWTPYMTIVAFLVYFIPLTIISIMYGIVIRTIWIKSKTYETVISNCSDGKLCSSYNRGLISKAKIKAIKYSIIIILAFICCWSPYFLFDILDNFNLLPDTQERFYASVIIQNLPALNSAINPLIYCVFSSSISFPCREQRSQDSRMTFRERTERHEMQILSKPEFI
# Tau fibril FP: qHTS for Inhibitors of Tau Fibril Formation, Fluorescence Polarization. Microtubule-associated protein tau (Homo sapiens), P10636. K18 P301L tau heparin fibrillization, Alexa594 FP, 6 h. Potency, µM (highest dose often 57.7 µM), for inactives: at the top dose activity, negative = inhibition, usual class: inhibitors. 0.39% of 280,000 active. AID 1468, 2008; note: potency is the fitted concentration of half-maximal effect; nearly all actives have a fitted effect of over 55% in size
# Target sequence (P10636 561-689 P618L limits assumed): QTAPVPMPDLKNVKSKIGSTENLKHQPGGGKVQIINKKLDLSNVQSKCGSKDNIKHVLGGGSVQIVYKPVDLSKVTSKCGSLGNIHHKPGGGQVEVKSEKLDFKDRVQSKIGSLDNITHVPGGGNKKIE
#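 K18 P301L tau (15 uM unlabeled/0.24 uM Alexa 594-labeled, final) + compound + heparin 20 uM final; 100 mM NaOAc pH 7; 6 hr 37 C; ThT 30 uM final added, 1 hr RT; FP ex 555/em 632 nm.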
# Tau fluor counter: Counterscreen qHTS for Inhibitors of Tau Fibril Formation, Fluorescence Polarization | tau K18 P301L Alexa594 fluorescence, heparin fibrillization | Potency, µM (series often up to 57.7 µM), without a hit: top-dose activity change, negative = decrease | 0.93% of 280,000 active | AID 1463, 2008; note: potency is the fitted concentration of half-maximal effect; nearly all actives have a fitted effect of over 55% in size
#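 Human K18 P301L tau (15 uM unlabeled plus 0.24 uM Alexa 594-labeled, final) in 100 mM sodium acetate pH 7 was mixed with compound and 20 uM heparin and incubated 6 hr at 37 C.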
# PNC inhibitor: High Content Assay for Compounds that inhibit the Assembly of the Perinucleolar Compartment; PC3M PTB-GFP, PNC prevalence imaging, 16 h; active compounds read low; activity change (PNC), negative = inhibition, % at 10 µM; 3.1% of 140,000 active;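 active = readout at or below -70, meaning at least 70% loss of cells showing the perinucleolar compartment, a nuclear body marking cancer cells; inconclusive = readout between -30 and a set limit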;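 note: plate controls were DMSO wells for no effect and camptothecin positive control wells for full effect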
#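 PC3M cells stably expressing PTB-GFP, 750–1000 cells/well, treated 16 h at 37 °C with compound (23 nl of library stock), in duplicate. After paraformaldehyde fixation and Hoechst stain, imaged at 20x; PNC prevalence scored by image analysis.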
# Tau ThT inhib: qHTS for Inhibitors of Tau Fibril Formation, Thioflavin T Binding. Microtubule-associated protein tau (Homo sapiens), P10636. Potency, µM (highest dose often 57.4 µM), inactives show top-dose activity, negative = inhibition, hits mostly inhibitors. 2.1% of 270,000 active. AID 1460, 2008. recombinant tau K18 P301L (four-repeat tau fragment), heparin-induced fibrillization, ThT fluorescence; note: potency is the fitted concentration of half-maximal effect; nearly all actives have a fitted effect of over 55% in size
#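 K18 P301L tau (15 uM + 0.24 uM Alexa 594-tagged), heparin 20 uM, NaOAc pH 7, 6 h 37 C; ThT 30 uM, 1 h RT, ex 450/em 510 nm.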
# JMJD2E inh: qHTS Assay for Inhibitors of Human Jumonji Domain Containing 2E (JMJD2E); JMJD2E catalytic domain, FDH-coupled NADH fluorescence (FDH is formaldehyde dehydrogenase); AID 2147, 2009; Lysine-specific demethylase 4E (Homo sapiens), B2RXH2; 1.6% of 230,000 active; Potency, µM (top dose mostly 57.1 µM), for the others: at the highest dose activity change, negative = inhibition, most hits filed as inhibitors; active = well fitted inhibition curve with a large enough effect, not every such curve was filed as active; inconclusive = small, poorly fitted or top-dose-only effect, or another doubt; inactive = no such curve, though single readings can be large or run the other way;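 note: potency is the fitted concentration of half-maximal effect; 0% = wells with enzyme and -100% = buffer wells without enzyme; nearly all actives have a fitted effect of over 50% in size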
# Starred values were filed as active, the others as inactive; ? = inconclusive; . = no result given; [ ] = remark or other dose. Unless noted, calls come from the whole dose curve; as a rule, active = well fitted curve in the direction sought with a large enough effect; inconclusive = small, poorly fitted or top-dose-only effect, or another doubt; inactive = no such curve, though single readings can be large; an effect the other way counts as inactive or inconclusive. Unless noted, % is set by controls: 0 for no effect and ±100 for the full control effect.
SMILES,NPSR antag,Tau fibril FP,Tau fluor counter,PNC inhibitor,Tau ThT inhib,JMJD2E inh
Cc1cccc(NC(=O)COc2ccc(/C=C\c3[nH]c(=O)[nH]c(=O)c3[N+](=O)[O-])cc2)c1,9%,-6%,0%,.,10µM*,-30%
CC1=C(C#N)C(=O)NC(=O)/C1=C\c1ccc(-c2ccc(C)cc2[N+](=O)[O-])o1,-14%,?,?,.,16µM*,?
CN(C)c1ccc(C(O)P(=O)(OCc2ccccc2)c2ccc(N(C)C)cc2)cc1 (centres undefined),-8%,4%,-6%,.,-15%,-17%
CS(=O)(=O)c1ccc2c(c1)sc1nc(=O)c(/C=C3/C=CC(=O)C(O)=C3)c(N)n12,23%,-2%,?,.,4µM*,3.2µM*
N[C@]1(C(=O)O)CCc2cc(P(=O)(O)O)ccc21,.,1%,-5%,.,-5%,40µM*
N#C/C(=C\c1ccc(O)c(O)c1)C(=O)NCCc1ccccc1,-19%[46.1 µM],12%,?,.,?,14µM*
O=C(NCCS(=O)(=O)N1CCN(c2ccccc2F)CC1)c1ccccc1C(F)(F)F,.,-2%,3%,.,3%,.
Cc1cccc(NC(=O)c2nc[nH]c2C(=O)N[C@@H](CC(C)C)C(=O)OCc2ccccc2)c1,?,25µM*,?,.,9%,-20%
O=C1NCC(O)=C1C=Nc1ccccc1O,-33%,-5%,-1%,.,-7%,18µM*
CCOc1ccc2nc3cc(N)ccc3c(N)c2c1,.,?,13µM*[quencher],.,7.1µM*,?
C/C(=N\Nc1ccc2nncn2n1)c1ccccn1,6%,-2%,0%,.,-4%,10µM*
Oc1ccc(N=Nc2ccc(Br)cc2)c(O)c1,17%,2%,?,.,3.5µM*,16%
Oc1ccc(NCc2ccccc2OCc2ccccc2Cl)cc1,.,-15%,16µM*[quencher],.,28µM*,.
CC(O)CNc1nc2sc3c(c2c(=O)n1CCc1ccccc1)CCCCC3 (centres undefined),-56%,12%,10µM*[quencher],25,?,-14%
CCOc1ccc(CCNC(=O)c2cn(-c3ccc(OC)cc3)c(=O)c3ccccc23)cc1OCC,.,-1%,6%,.,-2%,.
Oc1ccc(/C=N/Nc2cc(N3CCCC3)nc(N3CCCC3)n2)cc1,-24%[46.1 µM],3%,18µM*[quencher],-21,?,?
CCOC(=O)c1c(NC(=O)CSc2nc3c(c(=O)n(C)c(=O)n3C)n2C(C)C)sc(C)c1C,7%[46.1 µM],-3%,-9%,?,-17%,0%
CCNc1ccc(Br)cc(C(=O)/C=C/c2ccc3c(c2)OCO3)c1=O,-13%[46.1 µM],?,?,-21,11µM*,14µM*
COc1ccc(/C=C/c2nc(N)nc(-c3ccccc3O)n2)cc1OC,-18%,20µM*,?,40,?,-19%
CC/C=C\C/C=C\C/C=C\C/C=C\C/C=C\C/C=C\CCC(N)=O,.,6%,-4%,.,-10%,-4%
Nc1ccc2nc(-c3ccccn3)[nH]c2c1,?,-7%,?,-11,25µM*,?
CCOC(=O)c1c(C)[nH]c2cc(Br)c(O)cc12,-12%[46.1 µM],4%,-10%,-15,?,0%
Cc1cccc(CS(=O)(=O)Cc2ccc(C(=O)NCc3ccc(Cl)cc3)o2)c1,.,-8%,-14%,.,-6%,.
